# PubChem BioAssay (NCATS)
# Values joined by “and” are separate entries in the source; they are usually repeats but may differ in a detail not shown here. Equal values may be shown once. Records with an inconclusive call do not appear. Where a call stands in place of a potency, no number is given. Active and inactive are the calls of the source. Unless noted, the call rests on the fitted dose curve.
# Assays:
# [1] = Primary qHTS for inhibitors of SARS-S pseudo-typed particle cell entry (AID 1479145); further: nearly all actives have a fitted effect of over 45% in size; further: potency means the concentration at half of the fitted maximal effect
# [2] = Primary qHTS for inhibitors of MERS-S pseudo-typed particle cell entry (AID 1479149); further: nearly all actives have a fitted effect of over 60% in size; further: potency means the concentration at half of the fitted maximal effect
# [3] = Primary qHTS for Vero E6 cytotoxicity: counterscreen for inhibitors of SARS-S pseudo-typed particle cell entry (AID 1479150)
# [4] = Confirmatory qHTS for VERO E6 Cytotoxicity Assay: Counterscreen for SARS-CoV-2 CPE Assay (AID 1508605); further: nearly all actives have a fitted effect of over 60% in size; further: potency means the concentration at half of the fitted maximal effect
# [5] = Confirmatory qHTS for activators (rescue) of SARS-CoV-2 Cytopathic Effect (CPE) (AID 1508606); further: potency means the concentration at half of the fitted maximal effect; nearly all actives have a fitted effect of over 70% in size
# [6] = Primary qHTS for Huh7 cytotoxicity: counterscreen for inhibitors of MERS-S pseudotyped particle cell entry (AID 1479147); further: potency means the concentration at half of the fitted maximal effect
# [7] = Confirmatory qHTS to identify inhibitors of SARS-CoV-2 cell entry (AID 1645844); further: potency means the concentration at half of the fitted maximal effect; nearly all actives have a fitted effect of over 45% in size
# Summary of the method: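 HEK293-ACE2 cells were pretreated 1 h with compound, then infected with MLV-based pseudoparticles bearing C-terminally truncated Wuhan-Hu-1 spike for 48 h at 37C; luciferase luminescence normalized to spike PP and bald PP wells.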
# [8] = Cytotoxicity counterscreen for inhibitors of SARS-CoV-2 cell entry (AID 1645845); further: nearly all actives have a fitted effect of over 50% in size; further: potency means the concentration at half of the fitted maximal effect
# Summary of the method: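 HEK293-ACE2 cells (Expi293F stably expressing human ACE2) seeded overnight, then compound for 1 h plus 48 h at 37C. Viability as ATP content by luminescence; normalized to wells with cells and media-only wells.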
# [9] = Primary qHTS for inhibitors of La Crosse Virus (LACV) - induced cell death in SH-SY5Y cells (AID 1508616; active means well fitted curve in the direction sought with a large enough effect; an effect the other way counts as inactive or inconclusive;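 further: top concentration of the series differs between compounds; higher means more rescue of cells from virus-induced death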)
# Summary of the method: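 Luminescent ATP readout (ATPLite 1step, 5 min room temperature) measured rescue from LACV-induced death after 6 days of infection at 0.01 MOI; normalized to infected DMSO wells and uninfected DMSO wells.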
# [10] = biological target: Calcium and integrin-binding protein 1 (Homo sapiens) (UniProt Q99828); assay: Primary qHTS for Identification of Calcium Integrin Binding Protein 1 (CIB1) Competitor (AID 1508620; active means well fitted curve in the direction sought with a large enough effect; an effect the other way counts as inactive or inconclusive;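 further: GST tagged CIB1 binding a fluorescein labelled alphaIIb integrin peptide tracer; top concentration of the series differs between compounds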)
# Sequence of Calcium and integrin-binding protein 1 (Homo sapiens) (Q99828 whole entry, looked up): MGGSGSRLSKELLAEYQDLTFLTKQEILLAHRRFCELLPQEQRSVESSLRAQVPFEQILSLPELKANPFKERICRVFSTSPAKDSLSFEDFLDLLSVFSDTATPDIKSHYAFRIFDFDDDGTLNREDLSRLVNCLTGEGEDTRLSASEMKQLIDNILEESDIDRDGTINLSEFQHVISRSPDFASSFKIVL
# Summary of the method: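 Fluorescence polarization competition: GST-tagged CIB1 (1 uM final) preincubated with compound 15 min at room temperature, then FITC-labelled alphaIIb peptide (100 nM final) added. After 15 min at room temperature, polarization read at Ex 480/Em 540.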
# [11] = Primary qHTS for small molecule stabilizers of the endoplasmic reticulum resident proteome: Secreted ER Calcium Modulated Protein (SERCaMP) assay (AID 1508630; active means well fitted curve in the direction sought with a large enough effect; an effect the other way counts as inactive or inconclusive)
# Summary of the method: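 GLuc-SERCaMP-expressing SH-SY5Y cells, pretreated 16 h with compound, are challenged with thapsigargin to empty ER calcium stores; after 4 h, coelenterazine is added directly to the medium and luminescence is imaged.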
# [12] = A High-Content qHTS Against Drug Library for the Identification of Small Molecules that Inhibit DYT1 Early Onset Primary Dystonia-Associated Cell Pathology (AID 1645839); further: series mostly up to about 46 µM
# Summary of the method: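 Flp-In T-REx 293 cells with tetracycline-inducible EGFP-delE hTOR1A (WT EGFP-hTOR1A as reference), 800 cells/well; compound added with tetracycline, 48 h at 37 C. Fixed, permeabilized cells imaged; %pathology (punctate TorsinA) primary, cell count counterscreen.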
# [13] = biological target: Cytochrome P450 2D6 (Homo sapiens) (UniProt P10635); assay: Cytochrome P450 family 2 subfamily D member 6 (CYP2D6) small molecule antagonists: luciferase biochemical (cell-free) qHTS assay (AID 1645840; active means well fitted curve in the direction sought with a large enough effect in the repeat runs; an effect the other way counts as inactive or inconclusive; further: nearly all actives have a fitted effect of over 55% in size; further: potency means the concentration at half of the fitted maximal effect)
# Sequence of Cytochrome P450 2D6 (Homo sapiens) (P10635 whole entry, looked up): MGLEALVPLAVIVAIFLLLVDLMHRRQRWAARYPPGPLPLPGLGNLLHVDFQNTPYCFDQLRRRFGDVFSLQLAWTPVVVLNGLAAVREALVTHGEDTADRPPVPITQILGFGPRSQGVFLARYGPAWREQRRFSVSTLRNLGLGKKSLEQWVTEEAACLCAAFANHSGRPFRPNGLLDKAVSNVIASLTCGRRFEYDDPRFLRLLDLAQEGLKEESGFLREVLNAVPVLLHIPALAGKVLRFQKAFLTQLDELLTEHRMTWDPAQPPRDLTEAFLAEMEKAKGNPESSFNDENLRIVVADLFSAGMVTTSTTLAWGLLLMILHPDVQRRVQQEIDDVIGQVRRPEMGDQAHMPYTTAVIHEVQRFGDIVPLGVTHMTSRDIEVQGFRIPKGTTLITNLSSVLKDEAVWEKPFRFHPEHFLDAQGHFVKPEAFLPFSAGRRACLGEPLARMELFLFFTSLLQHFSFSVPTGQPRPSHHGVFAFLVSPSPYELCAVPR
# Summary of the method: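 P450-Glo luminescent screen: recombinant CYP2D6 enzyme–proluciferin substrate mix preincubated with compound 10 min at room temperature, then NADPH regeneration added for 1 h at room temperature. Detection reagent added for 20 min; luciferin light read as relative luminescence units.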
# [14] = biological target: Cytochrome P450 2C9 (Homo sapiens) (UniProt P11712); assay: Cytochrome P450 family 2 subfamily C member 9 (CYP2C9) small molecule antagonists: luciferase biochemical (cell-free) qHTS assay (AID 1645842; active means well fitted curve in the direction sought with a large enough effect in the repeat runs; an effect the other way counts as inactive or inconclusive; further: nearly all actives have a fitted effect of over 55% in size; further: potency means the concentration at half of the fitted maximal effect)
# Sequence of Cytochrome P450 2C9 (Homo sapiens) (P11712 whole entry, looked up): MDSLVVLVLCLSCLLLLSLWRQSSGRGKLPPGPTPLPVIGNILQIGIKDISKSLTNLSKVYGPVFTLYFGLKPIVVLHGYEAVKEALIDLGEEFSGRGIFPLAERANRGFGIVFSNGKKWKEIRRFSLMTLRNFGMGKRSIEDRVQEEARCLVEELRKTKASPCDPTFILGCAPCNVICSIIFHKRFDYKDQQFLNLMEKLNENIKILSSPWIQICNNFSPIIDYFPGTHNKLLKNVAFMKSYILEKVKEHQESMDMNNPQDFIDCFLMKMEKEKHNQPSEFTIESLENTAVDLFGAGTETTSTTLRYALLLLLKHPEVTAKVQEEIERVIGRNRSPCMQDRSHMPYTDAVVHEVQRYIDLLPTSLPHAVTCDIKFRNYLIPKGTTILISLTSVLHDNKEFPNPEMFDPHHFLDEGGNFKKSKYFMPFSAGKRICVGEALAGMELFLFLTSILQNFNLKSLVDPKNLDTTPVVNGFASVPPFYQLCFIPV
# Summary of the method: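 Luminescence, after 20 min with luciferin detection reagent, reflected CYP2C9 turnover during a 1 h NADPH-driven reaction at 37C. Enzyme-substrate mix contained 0.4% bovine serum albumin and was preincubated with compound 10 min at room temperature.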
structure (smiles),measurement,setting,value
CN1CCC[C@@H]1CCO[C@](C)(c1ccccc1)c1ccc(Cl)cc1,Potency,[1],10 µM (active)
same,Potency,[2],4.47 µM (active)
same,Potency,[3],inactive
same,Potency,[4],inactive
same,Potency,[5],10 µM (active)
Cc1ccc(NC(=O)c2ccc(CN3CCN(C)CC3)cc2)cc1Nc1nccc(-c2cccnc2)n1,Potency,[1],12.6 µM (active)
same,Potency,[6],inactive
same,Potency,[3],inactive
same,Potency,[4],inactive
same,Potency,[5],8.91 µM (active)
same,Potency,[7],21.5 µM (active)
O=C(c1ccc(OCCN2CCCCC2)cc1)c1c(-c2ccc(O)cc2)sc2cc(O)ccc12,Potency,[1],20 µM (active)
same,Potency,[2],11.2 µM (active)
same,Potency,[3],inactive
CCCCc1oc2ccc(NS(C)(=O)=O)cc2c1C(=O)c1ccc(OCCCN(CCCC)CCCC)cc1,Potency,[1],22.4 µM (active)
same,Potency,[2],17.8 µM (active)
Nc1[nH]c(=O)ncc1F,Potency,[1],inactive
same,Potency,[6],inactive
same,Potency,[3],inactive
same,Potency,[8],inactive
CC(=O)N(O)CCCCCNC(=O)CCC(=O)N(O)CCCCCNC(=O)CCC(=O)N(O)CCCCCN,Potency,[1],inactive
same,Potency,[2],inactive
same,Potency,[3],inactive
O[C@@H](c1cc(C(F)(F)F)nc2c(C(F)(F)F)cccc12)[C@H]1CCCCN1,Potency,[1],inactive
same,Potency,[2],inactive
CC[C@]1(O)C[C@H]2CN(CCc3c([nH]c4ccccc34)[C@@](C(=O)OC)(c3cc4c(cc3OC)N(C=O)[C@H]3[C@@](O)(C(=O)OC)[C@H](OC(C)=O)[C@]5(CC)C=CCN6CC[C@]43[C@@H]65)C2)C1,Potency,[1],inactive
same,Potency,[6],inactive
same,Potency,[7],0.0383 µM (active)
same,Potency,[8],inactive
CC(=O)O[C@]1(C(C)=O)CC[C@H]2[C@@H]3C=C(C)C4=CC(=O)CC[C@]4(C)[C@H]3CC[C@@]21C,Potency,[1],inactive
same,Potency,[6],inactive
same,Potency,[3],inactive
same,Potency,[8],inactive
CC(C)(C)CC(C)(C)c1ccc(O)cc1,Potency,[1],inactive
same,Potency,[6],inactive
same,Potency,[2],inactive
same,Potency,[9],inactive
same,Potency,[10],inactive
same,outcome,[11],inactive
same,Potency,[12],inactive
same,Potency,[13],36.6 µM (active)
same,Potency,[14],11.9 µM (active) and 15.5 µM (active)
Oc1cc(Cl)ccc1Oc1ccc(Cl)cc1Cl,Potency,[6],inactive
same,Potency,[2],inactive
same,Potency,[3],inactive
same,Potency,[9],inactive
same,Potency,[10],inactive
same,outcome,[11],inactive
same,Potency,[12],inactive
same,Potency,[13],8.64 µM (active) and 11 µM (active)
CC(C)C(=O)Nc1ccc([N+](=O)[O-])c(C(F)(F)F)c1,Potency,[6],inactive
same,Potency,[2],22.4 µM (active)
COc1ccc(Cc2nccc3cc(OC)c(OC)cc23)cc1OC,Potency,[1],14.1 µM (active)
same,Potency,[9],inactive
same,Potency,[10],inactive
same,outcome,[11],inactive
same,Potency,[12],inactive
same,Potency,[13],4.9 µM (active)
same,Potency,[14],9.77 µM (active)
same,Potency,[8],7.94 µM (active)
COc1cc(C(C)=O)ccc1OCCCN1CCC(c2noc3cc(F)ccc23)CC1,Potency,[1],22.4 µM (active)
same,Potency,[4],inactive
same,Potency,[5],11.2 µM (active)
CCN(CC)CCNC(=O)c1c(C)[nH]c(/C=C2\C(=O)Nc3ccc(F)cc32)c1C,Potency,[6],31.6 µM (active)
same,Potency,[2],11.2 µM (active)
c1ccc2c(c1)Nc1ccccc1S2,Potency,[6],inactive
same,Potency,[2],inactive
same,Potency,[3],inactive
same,Potency,[9],inactive
same,Potency,[10],inactive
same,outcome,[11],inactive
same,Potency,[12],inactive
same,Potency,[13],inactive
same,Potency,[14],inactive
same,Potency,[8],inactive
NC(=O)N1c2ccccc2CC(=O)c2ccccc21,Potency,[6],inactive
same,Potency,[2],inactive
same,Potency,[3],inactive
CNCC[C@@H](Oc1ccccc1C)c1ccccc1,Potency,[1],inactive
same,Potency,[3],inactive
same,Potency,[8],inactive
COc1ccccc1OCC(O)CN1CCN(CC(=O)Nc2c(C)cccc2C)CC1 (stereo not drawn),Potency,[6],inactive
same,Potency,[2],inactive
same,Potency,[3],inactive
Oc1ccccc1-c1ccccc1,Potency,[6],inactive
same,Potency,[2],inactive
same,Potency,[3],inactive
same,Potency,[9],inactive
same,Potency,[10],inactive
same,outcome,[11],inactive
same,Potency,[12],inactive
same,Potency,[13],inactive
same,Potency,[14],inactive
same,Potency,[8],inactive
CC/C(=C(\c1ccccc1)c1ccc(OCCN(C)C)cc1)c1ccccc1,Potency,[6],inactive
same,Potency,[2],7.08 µM (active)
same,Potency,[3],inactive
same,Potency,[4],10 µM (active)
same,Potency,[7],27.8 µM (active)
same,Potency,[8],inactive
Cc1ccc(-n2[nH]c(C)c(N=Nc3cccc(-c4cccc(C(=O)O)c4)c3O)c2=O)cc1C,Potency,[1],inactive
same,Potency,[3],inactive
same,Potency,[8],inactive
